Measurements from PubChem BioAssay AID1159580 (chemical genetic matrix, 2015).
“And” between values parts separate entries of the source, which are not always exact repeats. Identical values can stand only once. The campaign covered roughly 5,500 compounds. About 2,000 (36%) were called active. Roughly 18% stayed inconclusive and do not appear here. No stated cut-off is given here; in the data, active means normalized growth mostly below about 0.91 (no sharp cut-off); inconclusive means no clear call, values can overlap the other calls; inactive means mostly above about 0.92. The list shows a part of the results.

Experiment: chemical genetic growth profiling, strain panel (AID 1159580);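 further: tested at 20 µM; growth read once vehicle control cultures reached saturation at 30 °C; 1 = growth at the plate median or of vehicle wells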
Details: S. cerevisiae deletion strains, growth OD

Measured: normalized growth

Nc1ccc(S(=O)(=O)Nc2ccccn2)cc1
inactive: locus YAL013W, strain DEP1, stronger effect = lower value 1.02 | locus YAL021C, strain ccr4, stronger effect = lower value 1 | locus YAL026C, strain drs2, stronger effect = lower value 1.01 | locus YAL030W, strain snc1, stronger effect = lower value 1.01 | locus YBL061C, strain skt5, stronger effect = lower value 1.01 | locus YBR009C, strain hhf1, stronger effect = lower value 0.983 | locus YBR021W, strain FUR4, stronger effect = lower value 1.04 | locus YBR023C, strain chs3, stronger effect = lower value 1.01 | locus YBR171W, strain sec66, stronger effect = lower value 1.01 | locus YBR229C, strain ROT2, stronger effect = lower value 1.01 | locus YBR231C, strain swc5, stronger effect = lower value 1.03 | locus YBR279W, strain paf1, stronger effect = lower value 1.01 | locus YCL011C, strain gbp2, stronger effect = lower value 0.99 | locus YCL016C, strain dcc1, stronger effect = lower value 1 | locus YCL029C, strain bik1, stronger effect = lower value 1 | locus YCL069W, strain vba3, stronger effect = lower value 1 | locus YCR088W, strain abp1, stronger effect = lower value 1 | locus YDL005C, strain med2, stronger effect = lower value 1.02 | locus YDL035C, strain GPR1, stronger effect = lower value 1.01 | locus YDL040C, strain nat1, stronger effect = lower value 1.01 | locus YDL074C, strain BRE1, stronger effect = lower value 1.02 | locus YDL101C, strain DUN1, stronger effect = lower value 1 | locus YDL134C, strain PPH21, stronger effect = lower value 1.01 | locus YDL185W, strain tfp1, stronger effect = lower value 0.982 | locus YDL192W, strain arf1, stronger effect = lower value 0.996 | locus YDR001C, strain nth1, stronger effect = lower value 1.01 | locus YDR069C, strain doa4, stronger effect = lower value 1.02 | locus YDR101C, strain arx1, stronger effect = lower value 0.987 | locus YDR137W, strain rgp1, stronger effect = lower value 1.01 | locus YDR159W, strain sac3, stronger effect = lower value 0.986 | locus YDR162C, strain NBP2, stronger effect = lower value 1 | locus YDR195W, strain ref2 1.04 | locus YDR297W, strain sur2, stronger effect = lower value 1.01 | locus YDR318W, strain mcm21, stronger effect = lower value 0.988 | locus YDR334W, strain swr1, stronger effect = lower value 1.01 | locus YDR335W, strain msn5, stronger effect = lower value 1.01 | locus YDR388W, stronger effect = lower value 0.988 | locus YDR392W, strain spt3, stronger effect = lower value 0.951 | locus YDR502C, strain sam2, stronger effect = lower value 0.996 | locus YEL003W, strain gim4, stronger effect = lower value 1.02 | locus YEL037C, strain rad23, stronger effect = lower value 1.01 | locus YEL061C, strain CIN8 (second series), stronger effect = lower value 1.01 | locus YEL061C, strain CIN8, stronger effect = lower value 1.01 | locus YER015W, strain faa2, stronger effect = lower value 1.02 | locus YER016W, strain bim1, stronger effect = lower value 0.996 | locus YER110C, stronger effect = lower value 0.993 | locus YER111C, strain swi4, stronger effect = lower value 1.01 | locus YER155C, strain BEM2 (second series), stronger effect = lower value 1.01 | locus YER155C, strain BEM2, stronger effect = lower value 1.01 | locus YER167W, strain BCK2, stronger effect = lower value 1 | locus YFR010W, strain ubp6, stronger effect = lower value 1.02 | locus YGL078C, strain dbp3, stronger effect = lower value 1 | locus YGL086W, strain mad1, stronger effect = lower value 1 | locus YGL167C, strain pmr1, stronger effect = lower value 1.02 | locus YGL173C, strain kem1, stronger effect = lower value 1.02 | locus YGL227W, strain vid30, stronger effect = lower value 1.02 | locus YGL240W, strain doc1, stronger effect = lower value 1.02 | locus YGL248W, strain PDE1, stronger effect = lower value 1.02 | locus YGL253W, strain hxk2, stronger effect = lower value 0.999 | locus YGR135W, strain pre9, stronger effect = lower value 1.01 | locus YGR229C, strain SMI1, stronger effect = lower value 1.02 | locus YGR252W, strain gcn5, stronger effect = lower value 1.03 | locus YHR013C, strain ard1, stronger effect = lower value 1.01 | locus YHR027C, strain rpn1, stronger effect = lower value 1.01 | locus YHR030C, strain SLT2, stronger effect = lower value 1.01 and 0.97 | locus YHR079C, strain IRE1 (second series), stronger effect = lower value 0.992 | locus YHR079C, strain IRE1, stronger effect = lower value 0.985 | locus YHR094C, strain hxt1, stronger effect = lower value 0.99 | locus YHR129C, strain ARP1, stronger effect = lower value 1.02 | locus YHR142W, strain chs7, stronger effect = lower value 0.98 | locus YHR200W, strain rpn10, stronger effect = lower value 0.986 | locus YIL066C, strain RNR3, stronger effect = lower value 1.01 | locus YIL073C, strain SPO22, stronger effect = lower value 0.989 | locus YIL125W, strain kgd1, stronger effect = lower value 0.983 | locus YIR030C, strain dcg1, stronger effect = lower value 0.996 | locus YJL092W, strain hpr5, stronger effect = lower value 1.02 | locus YJL095W, strain BCK1 (second series), stronger effect = lower value 1.01 | locus YJL095W, strain BCK1, stronger effect = lower value 1.02 and 0.979 | locus YJL115W, strain asf1, stronger effect = lower value 1.01 | locus YJL129C, strain trk1, stronger effect = lower value 1.02 | locus YJL134W, strain LCB3, stronger effect = lower value 1 | locus YJL154C, strain vps35, stronger effect = lower value 1.02 | locus YJL164C, strain tpk1, stronger effect = lower value 0.972 | locus YJL166W, strain qcr8, stronger effect = lower value 1.02 | locus YJL168C, strain set2, stronger effect = lower value 0.99 | locus YJL187C, strain SWE1 (second series), stronger effect = lower value 1.01 | locus YJR043C, strain POL32, stronger effect = lower value 1 | locus YJR066W, strain TOR1, stronger effect = lower value 0.928
